The inhibition is the drop in the measured response relative to a control, in per cent.

The source of these data is PubChem BioAssay.

Assay [1] in a line: inhibitors of TNFa-induced NFkB p65 translocation, primary screen, imaging, HUVEC, MLSMR starter and 10KST1 sets (AID 438;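 active means inhibition above 20% together with a positive visual image hit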;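 further: compound added about 3h40 before a 20 min TNFalpha stimulation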;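 on inhibition: signal is the nuclear over cytoplasmic p65 intensity ratio per well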). The note with it: HUVEC TNFa-induced p65 nuclear translocation; cell count: measured here: nuclei count (cytotoxicity indicator), at 2.08 µM; inhibition: at 2 µM, stronger effect = higher value, 0% TNFa-plus-vehicle, 100% no-TNFa wells.
The nature of assay [2]: reduction of polyQ htt aggregates in cells – imaging, exon1htt(103Q)mCFP cells, high-content imaging, primary screen (AID 483;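 active means visual image review flags a hit and inhibition of aggregation exceeds 20%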;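 further: compound exposure lasted 3 days before fixation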;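 on nuclei count: percent of the per-plate median nuclei count of sample wells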). The note with it: exon1htt(103Q)mCFP cell line, aggregate imaging, at 2 µM; inhibition of aggregation: stronger effect = higher value; nuclei count: measured here: cell count, toxicity.
Assay [3] is described as follows: endothelial E-selectin expression blockers – imaging, HUVEC, immunofluorescence, MLSMR starter and 10KST1 sets, primary screen (AID 487;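 active means visually confirmed hit in the image check and inhibition above 20%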;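 on inhibition: signal is fraction of cell area covered by stained E-selectin grains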;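 on nuclei count: 100% = median nuclei count of all wells on the same plate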). The note with it: HUVEC TNFalpha-induced E-selectin immunofluorescence imaging, at 2 µM; inhibition: stronger effect = higher value; nuclei count: measured here: cell number, toxicity.
The nature of assay [4]: Primary imaging screen for DUSP6 inhibitors that restore phospho-Erk in transfected HeLa cells, chemical complementation (AID 609;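 active means compounds giving at least 50% inhibition in the cell-based MKP-3 phosphatase rescue imaging test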;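 on inhibition: phospho-Erk level distribution per well compared with pooled transfected vehicle control wells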). The note with it: HeLa MKP-3 transfected, phospho-Erk imaging KS statistic, at 10 µM, cells stimulated with TPA for 15 min.
Assay [5] addresses Dual specificity protein phosphatase 6 (Homo sapiens) (UniProt Q16828). The assay is described as above. As to conditions: HeLa MKP-3 transfected, phospho-Erk imaging KS statistic; at 10 µM; stronger effect = higher value; cells stimulated with TPA for 15 min.
Assay [6] addresses Voltage-gated potassium channel subunit beta-2 (Rattus norvegicus) (UniProt P62483). The assay is described as follows: inhibitors of rat Kvbeta2 reductase activity – biochemical, NADPH fluorescence, primary screen (AID 622;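 active means fluorescence slope higher than the sample average by over 3 SD, cut at about -0.22 in these data, passing the limit was not always enough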;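 further: slope of raw intensity against log time taken from 70 to 1610 s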). As to conditions: recombinant KvBeta, 4-cyanobenzaldehyde reduction, at 10 µM, stronger effect = higher value.
Assay [7] has the same target. The experiment in a line: enhancers of rat Kvbeta2 NADPH turnover – biochemical, NADPH fluorescence, primary screen (AID 623;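 active means NADPH fluorescence slope more negative than the mean of all samples by about 3 SD, 99.7% confidence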;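 further: fluorescence intensity change per second fitted from 20 to 320 s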). As to conditions: Recombinant KvBeta, NADPH fluorescence decrease slope, 10 min; at 10 µM; stronger effect = lower value.
The target of assay [8] is Alpha-2C adrenergic receptor (Homo sapiens) (UniProt P18825). The assay is described as follows: compounds altering alpha2C-coupled GIRK flux – cell-based, HEK293 alpha2C/GIRK1/2, thallium flux, primary screen (AID 624;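 active means fluorescence slope after compound addition differing from the mean of all screened samples at 99.7% confidence, in either direction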;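 further: slope of fluorescence ratio to pre-addition baseline per second over 15 to 24 s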). The note with it: thallium flux BTC fluorescence, at 10 µM, actives lie on both sides.
Assay [9] is described as follows: inhibitors of larval lipid processing in zebrafish, primary screen, whole organism, PED6 fluorescence, gall bladder and intestine (AID 686;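 active means a full or partial loss of lipid-probe fluorescence in the fish gall bladder, intestine or both, judged by eye; inactive means no fluorescence loss, or compound toxic to the fish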;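 further: larvae 5 to 7 days old with five fish per well; signal comes from phospholipase A2 cleavage of quenched PED6 carried via bile; overnight exposure to compound and PED6 before scoring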). The note with it: Zebrafish larvae PED6 lipid processing, fluorescence scoring; screened at 20 µM (by protocol).
Assay [10] in a line: loss of swimming-algae plug formation – whole organism, Chlamydomonas reinhardtii, WT vs cilia-less mutant, absorbance, 96-well, primary screen (AID 463189).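 Further: 0% = wild type cc124 cells in DMSO and 100% = ciliumless bld1 mutant cells.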 As to conditions: Chlamydomonas reinhardtii gravitaxis, OD600 absorbance, 2 days; at 10 µM; stronger effect = higher value.
Assay [11] is described as follows: blockers of RIG-like receptor reporter activation – cell-based, Sendai virus stimulus, luciferase, 10K MLSCN set, TLR/RLR signaling modifier project, primary screen (AID 602276;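 active means inhibition at or above 50% at 10 µM; inactive means inhibition below 50%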;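 further: firefly luciferase from ISG56 promoter only with Renilla not read in this screen; 0% = Sendai virus plus DMSO and 100% = medium plus DMSO without virus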). The note with it: HEK293 RL24 IRF3 luciferase reporter, at 10 µM, stronger effect = higher value. Background: In a reporter assay the amount or activity of a reporter protein is the signal.
Assay [12] can be described thus: TLR3 IRF3 reporter activation blockers – cell-based, poly I:C stimulus, luciferase, 10K MLSCN set, primary screen (AID 602277;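 active means inhibition of the reporter signal at or above 50%; inactive means inhibition below 50%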). As to conditions: HEK293-TLR3 RL24 IRF3 luciferase reporter, at 10 µM, stronger effect = higher value.
Where [13] appears, read: measured here: cell density z-score.
Where [14] appears, read: measured here: nuclear c-Myc green intensity z-score.
Where [15] appears, read: measured here: nuclear pErk red intensity z-score, stronger effect = higher value.

“And” between values parts separate entries of the source, which are not always exact repeats. Equal values may be shown once. The source made the active and inactive calls.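 How the source made its calls, unless noted: active means inhibition at or above 50% relative to wild type and mutant plate controls; inactive means inhibition below 50%.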

Sequence of Alpha-2C adrenergic receptor (Homo sapiens) (P18825 whole entry, looked up): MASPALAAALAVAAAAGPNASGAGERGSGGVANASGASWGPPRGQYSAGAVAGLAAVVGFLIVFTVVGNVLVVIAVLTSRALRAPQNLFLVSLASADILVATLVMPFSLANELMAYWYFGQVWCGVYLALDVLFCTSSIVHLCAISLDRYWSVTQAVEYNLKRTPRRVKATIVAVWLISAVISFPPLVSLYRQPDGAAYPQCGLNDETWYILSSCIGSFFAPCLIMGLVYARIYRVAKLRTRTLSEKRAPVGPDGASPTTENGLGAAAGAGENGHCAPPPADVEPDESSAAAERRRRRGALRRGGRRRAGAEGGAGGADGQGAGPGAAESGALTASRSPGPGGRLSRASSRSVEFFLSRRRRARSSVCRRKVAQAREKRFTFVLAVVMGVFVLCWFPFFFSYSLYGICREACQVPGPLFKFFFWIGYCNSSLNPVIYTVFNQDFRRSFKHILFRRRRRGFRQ
Sequence of Dual specificity protein phosphatase 6 (Homo sapiens) (Q16828 whole entry, looked up): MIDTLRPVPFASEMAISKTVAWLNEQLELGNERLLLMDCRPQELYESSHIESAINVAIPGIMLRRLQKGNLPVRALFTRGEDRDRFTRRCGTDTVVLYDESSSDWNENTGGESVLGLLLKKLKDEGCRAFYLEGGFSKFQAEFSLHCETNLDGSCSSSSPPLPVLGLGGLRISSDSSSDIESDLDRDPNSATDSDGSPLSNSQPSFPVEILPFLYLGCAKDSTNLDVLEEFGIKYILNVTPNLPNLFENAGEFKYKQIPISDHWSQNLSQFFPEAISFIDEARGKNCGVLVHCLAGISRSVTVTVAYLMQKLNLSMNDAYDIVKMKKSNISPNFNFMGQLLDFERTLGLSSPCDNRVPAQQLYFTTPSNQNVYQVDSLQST
Sequence of Voltage-gated potassium channel subunit beta-2 (Rattus norvegicus) (P62483 whole entry, looked up): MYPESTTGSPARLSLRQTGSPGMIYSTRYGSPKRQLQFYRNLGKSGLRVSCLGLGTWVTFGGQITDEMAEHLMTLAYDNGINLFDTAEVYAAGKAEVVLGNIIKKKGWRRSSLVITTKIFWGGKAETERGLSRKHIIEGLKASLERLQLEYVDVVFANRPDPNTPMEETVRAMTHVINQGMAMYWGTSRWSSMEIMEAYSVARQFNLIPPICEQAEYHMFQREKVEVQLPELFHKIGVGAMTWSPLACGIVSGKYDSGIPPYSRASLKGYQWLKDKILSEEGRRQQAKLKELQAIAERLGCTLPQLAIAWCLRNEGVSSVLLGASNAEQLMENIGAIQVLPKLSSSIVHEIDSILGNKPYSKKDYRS

Take `CC(C)(C)NCC(O)COc1cccc2c1C[C@H](O)[C@H](O)C2` (stereo not given in full): the cell count in [1] amounted to 666. Besides, the inhibition in assay [1] was 3.8% (inactive); in assay [3] it was -100% (inactive); in assay [5] it was -0.828% (inactive); in [10], 18.1% (inactive); in [11], 9.2% (inactive); in [12] it was 32.8% (inactive). For the same molecule, the inhibition of aggregation in [2] was -15.5% (inactive). In addition, the nuclei count in assay [2] was 101%; in assay [3], 118%. Moreover, the z-score was 0.108 in assay [4] (setting [13]), 0.144 in [4] (setting [14]) and 1.49 in assay [4] (setting [15]). Besides, the fluorescence slope in [6] was -0.441 (inactive). For the same molecule, in assay [7], the NADPH fluorescence slope was -2.9e-05 (inactive). For the same molecule, in assay [8], the slope was 0.00396 (inactive). Besides, in assay [9], the result was inactive.
Turning to `CCC[C@@H]1C[C@@H](C(=O)N[C@H]([C@@H](C)O)[C@H]2O[C@H](SC)[C@H](O)[C@@H](O)C2O)N(C)C1` (stereo not given in full), the cell count in [1] turned out to be 619. Besides, the inhibition in assay [1] is -4.3% (inactive); in assay [3], -57.7% (inactive); in assay [5] it was 8% (inactive); in assay [10], 35.8% (inactive); in [11], 19.5% (inactive); in assay [12], 27.3% (inactive). Also, in assay [2], the inhibition of aggregation is 2.3% (inactive). Moreover, the nuclei count in [2] was 101%; in assay [3], 123%. Also, the z-score in [4] (setting [13]) is -0.311; in assay [4] (setting [14]), -0.277; in [4] (setting [15]) it was 0.417. Also, the fluorescence slope in [6] is -0.465 (inactive). The NADPH fluorescence slope in [7] is 2.2e-06 (inactive). For the same molecule, the slope in assay [8] was 0.0059 (inactive). Moreover, the outcome in [9] was inactive.
Regarding `CC1=NN(c2ccccc2)C(=O)C1`, in assay [1], the cell count was 619. In addition, the inhibition is -5.9% (inactive) in [1]; -82.4% (inactive) in assay [3]; 9.37% (inactive) in [5]; 11.5% (inactive) in assay [10]; -68.4% (inactive) in assay [11]; 52% (active) in assay [12]. For the same molecule, in assay [2], the inhibition of aggregation was 2.5% (inactive). Besides, the nuclei count in assay [2] amounted to 98%; in assay [3], 130%. Moreover, the z-score is 0.599 in [4] (setting [13]), -0.649 in assay [4] (setting [14]) and 1.01 in assay [4] (setting [15]). In addition, in assay [6], the fluorescence slope was -0.432 (inactive). The NADPH fluorescence slope in assay [7] was 5.3e-06 (inactive). Besides, the slope in assay [8] was 0.00466 (inactive). The molecule was classed as inactive in assay [9].
Take `C[C@]12CCC(=O)C=C1CC[C@@H]1[C@@H]2CC[C@@]2(C)[C@H]1CC[C@]2(O)C(=O)CO`: the cell count in [1] is 695. For the same molecule, the inhibition in assay [1] is 0.6% (inactive); in [3], -97.9% (inactive); in [5], 8% (inactive); in assay [10], -0.27% (inactive) and -16.6% (inactive); in assay [11], 5.65% (inactive); in assay [12] it was 35.1% (inactive). In addition, the inhibition of aggregation in [2] is 27.5% (inactive). Also, the nuclei count turned out to be 102% in assay [2] and 125% in [3]. Also, the z-score in assay [4] (setting [13]) was 0.881; in [4] (setting [14]), 0.613; in [4] (setting [15]) it was -1.07. Moreover, in [6], the fluorescence slope was -0.52 (inactive). In addition, the NADPH fluorescence slope in [7] was -6.8e-05 (inactive). In assay [8], the slope is 0.00434 (inactive). Also, the result in assay [9] was inactive.
Consider `C1CCC(C(CC2CCCCN2)C2CCCCC2)CC1` (stereo not given), for which the cell count in assay [1] was 585. The inhibition was 4.5% (inactive) in assay [1]; 0.5% (inactive) in [3]; 8% (inactive) in assay [5]; 162% (active) in assay [10]; 33.8% (inactive) in [11]; 36.5% (inactive) in [12]. The inhibition of aggregation in assay [2] was -15.7% (inactive). Besides, the nuclei count in assay [2] was 101%; in assay [3], 138%. Also, the z-score was found to be 0.673 in [4] (setting [13]), 1.64 in assay [4] (setting [14]) and 0.659 in [4] (setting [15]). In assay [6], the fluorescence slope is -0.498 (inactive). In addition, the NADPH fluorescence slope in assay [7] is -1.1e-05 (inactive). The slope in [8] is 0.0027 (inactive). In addition, the molecule was called inactive in assay [9].
Turning to `Cc1ccc(S(=O)(=O)NCC(=O)OCN2C(=O)c3ccccc3C2=O)cc1`, the cell count in [1] is 416. Moreover, the inhibition in [1] was -4.7% (inactive); in [3] it was -23.1% (inactive); in [5], 7.93% (inactive); in [10] it was 45.3% (inactive); in assay [11] it was 11.3% (inactive); in assay [12], -3.4% (inactive). In addition, the inhibition of aggregation in [2] was -19.8% (inactive). In addition, the nuclei count in assay [2] came out at 85.7%; in assay [3], 93.4%. In addition, the values for the z-score in [4] (setting [13]), in assay [4] (setting [14]) and in assay [4] (setting [15]) were -0.341, -0.796 and 0.197, respectively. In assay [6], the fluorescence slope is -0.574 (inactive). Also, the NADPH fluorescence slope in assay [7] was 4e-05 (inactive). Moreover, the slope in assay [8] was 0.00572 (inactive). The molecule was classed as inactive in assay [9].
Regarding `CCCC(CCC)C(=O)OC1C[C@H]2CC[C@@H](C1)[N+]2(C)C` (stereo not given in full), the cell count in [1] worked out at 587. The inhibition in assay [1] was -4.2% (inactive); in assay [3] it was -72.6% (inactive); in assay [5] it was 9.37% (inactive); in assay [10] it was 17.7% (inactive); in assay [11], 18.2% (inactive); in [12] it was 42.2% (inactive). Besides, the inhibition of aggregation in [2] is 35.6% (inactive). In addition, the nuclei count in assay [2] was 88.1%; in assay [3] it was 132%. Also, the z-score is 0.0581 in assay [4] (setting [13]), 0.732 in assay [4] (setting [14]) and -0.0735 in assay [4] (setting [15]). Moreover, in [6], the fluorescence slope was -0.488 (inactive). Also, in assay [7], the NADPH fluorescence slope was -5e-05 (inactive). Besides, the slope in assay [8] is 0.0052 (inactive). The result in assay [9] was inactive.
As to `CC[N+](C)(C)c1cccc(O)c1`, the cell count in assay [1] is 610. Further, the inhibition in [1] is -6.9% (inactive); in assay [3] it was -108% (inactive); in assay [5], 3.45% (inactive); in assay [10] it was 6.97% (inactive) and -3.25% (inactive); in assay [11], 16.5% (inactive); in assay [12], 38.2% (inactive). In [2], the inhibition of aggregation is 10.2% (inactive). The nuclei count in assay [2] worked out at 102%; in assay [3], 130%. Further, the figures for the z-score in assay [4] (setting [13]), in assay [4] (setting [14]) and in assay [4] (setting [15]) were -0.368, -0.0907 and -0.21, respectively. Further, the fluorescence slope in assay [6] was -0.492 (inactive). In addition, the NADPH fluorescence slope in assay [7] was -5.2e-05 (inactive). Besides, in assay [8], the slope was 0.00476 (inactive). Further, the result in [9] was inactive.
As to `C[C@@H]1C[C@H]2[C@@H]3C[C@H](F)C4=CC(=O)C=C[C@]4(C)[C@@]3(F)[C@@H](O)C[C@]2(C)[C@@]1(O)C(=O)COC(=O)C(C)(C)C`, the cell count in assay [1] came to 563. Also, the inhibition was 1.4% (inactive) in assay [1]; -36.8% (inactive) in [3]; 5.42% (inactive) in assay [5]; -9.6% (inactive) in [10]; 2.87% (inactive) in assay [11]; 35.9% (inactive) in assay [12]. In addition, the inhibition of aggregation in [2] was -3% (inactive). Moreover, the results for the nuclei count in assay [2] and in assay [3] were 51.7% and 92.6%, respectively. The z-score in [4] (setting [13]) is 0.404; in assay [4] (setting [14]) it was -0.122; in [4] (setting [15]), -1.39. Moreover, the fluorescence slope in [6] was -0.475 (inactive). In [7], the NADPH fluorescence slope was -6.6e-05 (inactive). The slope in assay [8] was 0.00583 (inactive). The molecule was classed as inactive in assay [9].
As to `COCCOC(=O)C1=C(C)NC(C)=C(C(=O)OC(C)C)C1c1cccc([N+](=O)[O-])c1` (stereo not given), the cell count in [1] stood at 617. Further, the inhibition in assay [1] was -5.1% (inactive); in assay [3] it was -38.8% (inactive); in assay [5], 32.3% (inactive); in assay [10], 10.2% (inactive) and -3.02% (inactive); in assay [11], 19.6% (inactive); in assay [12] it was 25.9% (inactive). In addition, the inhibition of aggregation in assay [2] is -29.1% (inactive). Besides, the nuclei count amounted to 98.9% in assay [2] and 122% in [3]. The z-score is -0.996 in assay [4] (setting [13]), 0.882 in assay [4] (setting [14]) and -0.963 in [4] (setting [15]). For the same molecule, the fluorescence slope in [6] is -0.534 (inactive). The NADPH fluorescence slope in [7] is 2.5e-05 (inactive). The slope in assay [8] is 0.00348 (inactive). Further, the result in assay [9] was inactive.
